According to PubChem BioAssay AID1159580 (chemical genetic matrix, 2015):
Where “and” joins values, the source holds several entries; their conditions need not be identical. Equal entries are not always repeated. Hit rate of the full screen: of about 5,500 compounds, about 2,000 (36%) were called active. Inconclusive results (about 18%) are left out. No stated cut-off is given here; in the data, active means normalized growth mostly below about 0.91 (no sharp cut-off); inconclusive means no clear call, values can overlap the other calls; inactive means mostly above about 0.92. Some of the results follow.

Assay: chemical genetic growth profiling, strain panel (AID 1159580);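 further: tested at 20 µM; growth read once vehicle control cultures reached saturation at 30 °C; 1 = growth at the plate median or of vehicle wells; lower values mean less growth of the strain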
Details: S. cerevisiae deletion strains, growth OD

Measured: normalized growth

CNC(=O)Oc1ccc2c(c1)[C@]1(C)CCN(C)[C@@H]1N2C
inactive: locus YAL013W, strain DEP1, hits give low values 1.03 | locus YAL021C, strain ccr4, hits give low values 1 | locus YAL026C, strain drs2, hits give low values 1 | locus YAL030W, strain snc1, hits give low values 1.02 | locus YBL061C, strain skt5, hits give low values 1.02 | locus YBR009C, strain hhf1, hits give low values 0.998 | locus YBR021W, strain FUR4, hits give low values 0.99 | locus YBR023C, strain chs3, hits give low values 1.02 | locus YBR171W, strain sec66, hits give low values 1.03 | locus YBR229C, strain ROT2, hits give low values 1.01 | locus YBR231C, strain swc5, hits give low values 1.01 | locus YBR279W, strain paf1, hits give low values 1.03 | locus YCL011C, strain gbp2, hits give low values 1.03 | locus YCL016C, strain dcc1, hits give low values 1.05 | locus YCL029C, strain bik1, hits give low values 1.01 | locus YCL061C, strain MRC1, hits give low values 1.01 | locus YCL069W, strain vba3, hits give low values 1.02 | locus YCR088W, strain abp1, hits give low values 1.02 | locus YDL005C, strain med2, hits give low values 1.02 | locus YDL035C, strain GPR1, hits give low values 1.01 | locus YDL040C, strain nat1, hits give low values 1 | locus YDL074C, strain BRE1, hits give low values 1.04 | locus YDL101C, strain DUN1, hits give low values 1.01 | locus YDL134C, strain PPH21, hits give low values 1.04 | locus YDL185W, strain tfp1, hits give low values 0.992 | locus YDL192W, strain arf1, hits give low values 1.02 | locus YDR001C, strain nth1, hits give low values 1.01 | locus YDR069C, strain doa4, hits give low values 0.998 | locus YDR101C, strain arx1, hits give low values 1.02 | locus YDR137W, strain rgp1, hits give low values 1.05 | locus YDR159W, strain sac3, hits give low values 0.969 | locus YDR162C, strain NBP2, hits give low values 1.03 | locus YDR195W, strain ref2 0.977 | locus YDR297W, strain sur2, hits give low values 1.01 | locus YDR318W, strain mcm21, hits give low values 1.01 | locus YDR334W, strain swr1, hits give low values 1.02 | locus YDR335W, strain msn5, hits give low values 1.01 | locus YDR388W, hits give low values 1.01 | locus YDR392W, strain spt3, hits give low values 0.816 | locus YDR502C, strain sam2, hits give low values 1.01 | locus YEL003W, strain gim4, hits give low values 1.01 | locus YEL037C, strain rad23, hits give low values 1.01 | locus YEL061C, strain CIN8 (second series), hits give low values 1.02 | locus YEL061C, strain CIN8, hits give low values 1.01 | locus YER015W, strain faa2, hits give low values 1.01 | locus YER016W, strain bim1, hits give low values 1.02 | locus YER110C, hits give low values 1.02 | locus YER111C, strain swi4, hits give low values 1.01 | locus YER155C, strain BEM2 (second series), hits give low values 0.99 | locus YER155C, strain BEM2, hits give low values 0.993 | locus YER167W, strain BCK2, hits give low values 1.02 | locus YFR010W, strain ubp6, hits give low values 1.01 | locus YGL078C, strain dbp3, hits give low values 1.01 | locus YGL086W, strain mad1, hits give low values 0.999 | locus YGL167C, strain pmr1, hits give low values 1.02 | locus YGL173C, strain kem1, hits give low values 1.01 | locus YGL227W, strain vid30, hits give low values 1.01 | locus YGL240W, strain doc1, hits give low values 0.992 | locus YGL248W, strain PDE1, hits give low values 1.01 | locus YGL253W, strain hxk2, hits give low values 0.989 | locus YGR135W, strain pre9, hits give low values 1.03 | locus YGR229C, strain SMI1, hits give low values 1.01 | locus YGR252W, strain gcn5, hits give low values 1.03 | locus YHR013C, strain ard1, hits give low values 0.981 | locus YHR027C, strain rpn1, hits give low values 1.03 | locus YHR030C, strain SLT2, hits give low values 1.01 and 0.983 | locus YHR079C, strain IRE1 (second series), hits give low values 1 | locus YHR079C, strain IRE1, hits give low values 0.97 | locus YHR094C, strain hxt1, hits give low values 1.01 | locus YHR129C, strain ARP1, hits give low values 1.02 | locus YHR142W, strain chs7, hits give low values 1.04 | locus YHR200W, strain rpn10, hits give low values 1.01 | locus YIL066C, strain RNR3, hits give low values 1 | locus YIL073C, strain SPO22, hits give low values 0.995 | locus YIL125W, strain kgd1, hits give low values 0.999 | locus YIR030C, strain dcg1, hits give low values 0.992 | locus YJL092W, strain hpr5, hits give low values 1.01 | locus YJL095W, strain BCK1 (second series), hits give low values 1.03 | locus YJL095W, strain BCK1, hits give low values 1.04 and 0.989 | locus YJL115W, strain asf1, hits give low values 1.02 | locus YJL129C, strain trk1, hits give low values 1.08 | locus YJL134W, strain LCB3, hits give low values 1.01 | locus YJL154C, strain vps35, hits give low values 1.01 | locus YJL164C, strain tpk1, hits give low values 0.992 | locus YJL166W, strain qcr8, hits give low values 1.02 | locus YJL168C, strain set2, hits give low values 1.01 | locus YJL187C, strain SWE1 (second series), hits give low values 1.03 | locus YJL187C, strain SWE1, hits give low values 1.01 | locus YJR043C, strain POL32, hits give low values 1.04 | locus YJR066W, strain TOR1, hits give low values 0.954 | locus YJR075W, strain HOC1, hits give low values 1.03 | locus YKL009W, strain mrt4, hits give low values 1.02 | locus YKL068W, hits give low values 0.999 | locus YKL085W, strain MDH1 (second series), hits give low values 0.997 | locus YKL085W, strain MDH1, hits give low values 0.997 | locus YKL160W, strain elf1, hits give low values 1.02 | locus YKL190W, strain CNB1, hits give low values 1.01 | locus YKR001C, strain vps1, hits give low values 1.02 | locus YKR026C, strain gcn3, hits give low values 1.02 | locus YKR091W, strain srl3, hits give low values 1.02 | locus YLL001W, strain dnm1, hits give low values 1.07 | locus YLL026W, hits give low values 1.01 | locus YLL041C, strain sdh2, hits give low values 1 | locus YLR027C, strain aat2, hits give low values 0.998 | locus YLR039C, strain RIC1, hits give low values 1.12 | locus YLR058C, strain SHM2, hits give low values 1.01 | locus YLR102C, strain apc9, hits give low values 1 | locus YLR113W, strain HOG1, hits give low values 0.991 | locus YLR221C, strain rsa3, hits give low values 1.04 | locus YLR258W, strain gsy2, hits give low values 1 | locus YLR262C, strain YPT6 (second series), hits give low values 1.05 | locus YLR262C, strain YPT6, hits give low values 1.19 | locus YLR268W, strain sec22, hits give low values 1.02 | locus YLR320W, strain mms22, hits give low values 1.06 | locus YLR330W, strain CHS5, hits give low values 1.01 | locus YLR342W, strain FKS1 (second series), hits give low values 1.03 | locus YLR342W, strain FKS1, hits give low values 1.02 | locus YLR357W, strain rsc2, hits give low values 1.02 | locus YLR370C, strain arc18, hits give low values 1.03 | locus YLR371W, strain rom2, hits give low values 1 | locus YLR384C, strain iki3, hits give low values 1.02 | locus YLR418C, strain cdc73, hits give low values 0.991 | locus YML016C, strain PPZ1, hits give low values 1.01 | locus YML032C, strain rad52, hits give low values 1.01 | locus YML120C, strain ndi1, hits give low values 1.05 | locus YML124C, strain tub3, hits give low values 1.01 | locus YMR058W, strain fet3, hits give low values 1.01 | locus YMR078C, strain ctf18, hits give low values 0.996 | locus YMR125W, strain sto1, hits give low values 1.04 | locus YMR129W, hits give low values 1.01 | locus YMR205C, strain PFK2, hits give low values 1.02 | locus YMR223W, strain ubp8, hits give low values 1.01 | locus YMR231W, strain pep5, hits give low values 1 | locus YMR263W, strain SAP30, hits give low values 1.01 | locus YMR307W, strain GAS1, hits give low values 1.03 | locus YNL067W, strain RPL9B, hits give low values 1.03 | locus YNL071W, strain lat1, hits give low values 1.01 | locus YNL128W, strain TEP1, hits give low values 1.01 | locus YNL183C, strain NPR1, hits give low values 0.944 | locus YNL209W, strain ssb2, hits give low values 1.02 | locus YNL233W, strain BNI4, hits give low values 1.02 | locus YNL248C, strain rpa49, hits give low values 0.969 | locus YNL250W, strain rad50, hits give low values 1.01 | locus YNL271C, strain bni1, hits give low values 0.999 | locus YNL298W, strain CLA4, hits give low values 1.01 | locus YNL307C, strain MCK1, hits give low values 1.01 | locus YNL322C, strain KRE1 (second series), hits give low values 1.02 | locus YNR049C, strain mso1, hits give low values 1.01 | locus YNR052C, strain pop2, hits give low values 1 | locus YOL006C, strain TOP1, hits give low values 0.963 | locus YOL012C, strain htz1 0.928 | locus YOL147C, strain pex11, hits give low values 1 | locus YOR001W, strain rrp6, hits give low values 0.96 | locus YOR061W, strain CKA2, hits give low values 1.02 | locus YOR069W, strain VPS5, hits give low values 1.01 | locus YOR070C, strain gyp1, hits give low values 1.03 | locus YOR080W, strain dia2, hits give low values 1.02 | locus YOR083W, strain WHI5, hits give low values 1.03 | locus YOR106W, strain vam3, hits give low values 1.04 | locus YOR136W, strain idh2, hits give low values 1.02 | locus YOR144C, strain elg1, hits give low values 1.01 | locus YOR184W, strain ser1, hits give low values 1.06 | locus YOR231W, strain MKK1, hits give low values 0.96 | locus YOR265W, strain rbl2, hits give low values 1.01 | locus YOR270C, strain vph1, hits give low values 1.13 | locus YOR290C, strain snf2, hits give low values 1.07 | locus YOR316C, strain cot1, hits give low values 1.02 | locus YPL051W, strain arl3, hits give low values 0.978 | locus YPL078C, strain atp4, hits give low values 0.997 | locus YPL106C, strain sse1, hits give low values 1.06 | locus YPL240C, strain hsp82, hits give low values 1.03 | locus YPL241C, strain CIN2, hits give low values 1.01 | locus YPL256C, strain CLN2, hits give low values 0.986 | locus YPR119W, strain clb2, hits give low values 1.01 | locus YPR141C, strain kar3, hits give low values 1.01 | locus YPR163C, strain tif3, hits give low values 1.03 | locus YPR167C, strain met16, hits give low values 1.01 | strain wtn01, hits give low values 1.01
